# Compound activity from PubChem BioAssay.
# Hits are enriched below; roughly 8% of the tested compounds scored in any of these assays.
# MARV entry inh: qHTS for inhibitors of binding or entry into cells for Marburg Virus | Marburg virus pseudotyped entry inhibition, cell reporter | Potency, µM (series often up to 37.8 µM), without a hit: top-dose activity change, negative = inhibition, most hits filed as inhibitors | 300,000 compounds, 1.8% hits; calls by dose curve; tested in HEK293 cells; further: potency means the concentration at half of the fitted maximal effect; on the % scale 0 is the no-effect control and ±100 the full control effect
# SARS PLP yeast: qHTS of Yeast-based Assay for SARS-CoV PLP | S. cerevisiae expressing SARS-CoV PLpro, growth rescue | Potency, µM (series often up to 32.9 µM), inactives show at the highest dose activity, positive = growth rescue, usual class: activators | 330,000 compounds, 0.19% hits; calls by dose curve; further: potency means the concentration at half of the fitted maximal effect; 0% is about no effect; nearly all actives have a fitted effect of over 55% in size
# Lassa entry inh: qHTS for Inhibitors of binding or entry into cells for Lassa Virus; AID 540256, 2011; Potency, µM (doses to about 37.9 µM), for the others: at the highest dose activity change, negative = inhibition, usual class: inhibitors; 300,000 compounds, 1.2% hits; Lassa virus pseudotype entry inhibition, cell reporter; calls by dose curve; tested in HEK293 cells; further: potency means the concentration at half of the fitted maximal effect; on the % scale 0 is the no-effect control and ±100 the full control effect; nearly all actives have a fitted effect of over 50% in size
# HCMV inh: qHTS Assay for inhibitors of the human cytomegalovirus (HCMV); 410,000 compounds, 4.5% hits; HFF cells, HCMV-luciferase reporter, 72 h; stronger effect = lower value; activity change, negative = inhibition, % at 57.5 µM; in the data active means activity change below about -60%; inconclusive means no clear call, values can overlap the other calls; inactive means above about -39%; further: on the % scale 0 is the no-effect control and ±100 the full control effect
#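 Compounds were evaluated in HFFs infected with an HCMV luciferase reporter virus (MOI 1 PFU/cell). Luciferase in lysates collected 72 h post infection served as the replication measure.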
# HCV inh: qHTS Assay for Inhibitors of Hepatitis C Virus (HCV) | Huh7.5.1 HCVcc-Cre infection, luciferase reporter, 44 h | Potency, µM (titrated, usually from 41.8 µM), for inactives: top-dose activity change, negative = inhibition, usual class: inhibitors | 340,000 compounds, 3.4% hits | AID 651820, 2012; active means well fitted inhibition curve with a large enough effect; inconclusive means small, poorly fitted or top-dose-only effect, or another doubt; inactive means no such curve, though single readings can be large or run the other way; further: potency means the concentration at half of the fitted maximal effect; on the % scale 0 is the no-effect control and ±100 the full control effect
#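 A cell-based infection assay in which seeded cells (1,000 per well) receive test compound after 4 h, are inoculated with HCVcc-Cre at approximately 0.5 moi, and are incubated 44 h before luminescence detection.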
# FMDV antiviral: High Throughput Screening for Foot and Mouth Disease Virus Antivirals | FMDV antiviral cell-based qHTS | Potency, µM (series often up to 57.9 µM), inactives show at the top dose activity change, negative = inhibition, most hits filed as inhibitors | 410,000 compounds, 1.2% hits; calls by dose curve; tested in HEK293T cells; further: read-out not given here; potency means the concentration at half of the fitted maximal effect; on the % scale 0 is the no-effect control and ±100 the full control effect; nearly all actives have a fitted effect of over 45% in size
# Starred values were filed as active, the others as inactive; ? = inconclusive; . = no result given; [ ] = another dose, or the depositor's remark.
SMILES,MARV entry inh,SARS PLP yeast,Lassa entry inh,HCMV inh,HCV inh,FMDV antiviral
COc1ccc(CCN2CCCn3c2nc2c3c(=O)n(CC(C)C)c(=O)n2C)cc1OC,.,-1%,.,-30,10µM*,?
O=C(Nc1ccc2c(c1)OCCO2)c1cccc(Br)c1,?,-20%,-2%[46.1 µM],150,-19%,1%
Cc1c(NS(=O)(=O)c2ccc(NC(=O)CCC(=O)O)cc2)c(=O)n(-c2ccccc2)n1C,16%[46.1 µM],-2%,19%[46.1 µM],17,13%,-5%
COC(=O)c1ccc2nc(C)cc(Nc3ccccc3C)c2c1,.,0%,.,22,?,-18%
COC(=O)C1=C(C)NC2=C(C(=O)CCC2)C1c1cccs1 (stereo not drawn),.,-2%,.,12,10%,.
CC(C)C(=O)Nc1ccc(C(=O)N/N=C/c2cc(Br)cc(Br)c2O)cc1,?,2%,?,-78*,?,-13%
O=c1c2ccccc2nc(-c2ccc(F)cc2)n1NCc1ccccc1O,9%,-1%,-4%,-6,-11%,-9%
O=C(N/N=C/c1cccc(O)c1)c1ccc2c(c1)OCCO2,.,.,.,157,8%,57%
CC(=O)c1ccc(N2CCN(C(=O)CCCn3c(=O)[nH]c4ccc(Br)cc4c3=O)CC2)cc1,.,0%,.,?,?,?
Cn1c(-c2cccnc2)cc2cnc(Nc3ccc(F)cc3)cc21,.,.,.,31,.,.
CCNc1ncc2nc(-c3cn(C)c4ccccc34)c(=O)n(CCC#N)c2n1,.,.,.,.,.,-6%
FC(F)(F)c1cccc(CC2CN(Cc3ccccc3)Cc3ccccc3N2c2cc(Cl)cc(Cl)c2)c1 (stereo not drawn),.,.,.,-98*,.,-22%
CCOC(=O)C(NC(=O)c1ccccc1F)(Nc1cc(C)on1)C(F)(F)F (stereo not drawn),0%,27%,0%,-94*,11%,-10%
Cc1ccc(S(=O)(=O)CCC(=O)N2CCN(c3ccc([N+](=O)[O-])cc3)CC2)cc1,.,-4%,.,0,13µM*,?
COc1ccc(/C=N/Nc2nc(-c3cccc(S(=O)(=O)N4CCCC4)c3)cs2)cc1OC,?,19%,-9%,?,10µM*,?
CCOC(=O)c1c(N)sc(C(=O)Nc2ccccc2)c1C,.,-3%,.,79,11µM*,2%
Cc1ccc(-c2nc(SCC(=O)Nc3cc(S(=O)(=O)N4CCCCC4)ccc3Cl)n[nH]2)cc1,16µM*,8%,?,6,?,-25%
Cc1c2ccccc2nc2c(F)c(NCCO)c(F)c(F)c12,16%,-21%,?,64,?,44%
N#CCCN(C(=O)COC(=O)c1cccc(S(=O)(=O)N2CCCC2)c1)c1ccc(F)cc1,-6%,23%,-19%,-75*,.,-7%
COc1ccccc1-c1noc(-c2ccc(N(C)Cc3ccccc3)c([N+](=O)[O-])c2)n1,2%[46.1 µM],.,-6%[46.1 µM],9,.,13%
Nc1ccc2c(c1)C(=O)c1ccccc1C2=O,16%,-8%,-1%[46.1 µM],27,?,84%
CCOC(=O)c1c(N)sc(N)c1C(=O)OCC,-11%,?,-4%,-1,12%,32µM*
Cc1cc(=O)c2ccccc2n1Cc1ccccc1,?,1%,-2%[46.1 µM],-70*,13µM*,?
O=C(NCC1Cc2cccc(-c3cccnc3)c2O1)c1ccc2cc[nH]c2c1 (stereo not drawn),.,.,.,.,.,1%
Cn1cccc1C(=O)N1CCC[C@@]2(CCN(c3cccc(-c4ccccc4)c3)C2)C1,.,.,.,.,.,-18%
SMILES,MARV entry inh,SARS PLP yeast,Lassa entry inh,HCMV inh,HCV inh,FMDV antiviral
COCCNc1ccc([N+](=O)[O-])cc1C(=O)NC1CCCc2ccccc21 (stereo not drawn),?,-5%,6%,35,13µM*,-13%
COc1ccccc1C1OC(c2cccc([N+](=O)[O-])c2)=NN1C(C)=O (stereo not drawn),-13%[46.1 µM],-2%,8%,?,4%,-22%
COc1cc(O)c(C(CC(=O)N2CCOCC2)c2ccc3c(c2)OCO3)c(OC)c1 (stereo not drawn),.,-1%,.,?,11µM*,-8%
Cn1c(=O)n(Cc2ccccc2Br)c2ccccc21,?,1%,.,-62*,-12%,-15%
Cc1cccc2sc(NC(=O)C3CCN(S(=O)(=O)c4cc([N+](=O)[O-])ccc4Cl)CC3)nc12,6.3µM*,-16%,?,-17,?,?
COc1cc2c(cc1NC(=O)COC(=O)CNC(=O)c1ccccc1)oc1ccccc12,-10%[46.1 µM],0%,24%,?,10µM*,56%
O=C(NCc1ccco1)c1cnn2c1N[C@@H](c1ccccc1)C[C@@H]2C(F)(F)F,0%,.,.,.,.,.
COc1cc(NC(=O)CCc2c(C)n(C)c3cc(-c4ccccc4C)nn3c2=O)cc(OC)c1OC,.,.,-5%[46.1 µM],-37,.,-20%
CC(C)C(NC(=O)c1ccccc1F)C(=O)NCCc1ccccn1 (stereo not drawn),7%[46.1 µM],3%,?,1,16%,-3%
Cn1c(=O)n(Cc2ccc(F)cc2)c(=O)c2c1nc1n2CCCN1C1CCCCC1,-2%,-1%,-26%,-67*,12%,?
Cc1ccc2nc(C)cc(Nc3ccc([N+](=O)[O-])cc3)c2c1,?,-2%,?,?,3.5µM*,-10%
N#Cc1ccc(C(=O)N2CCC3CC2c2cc(-c4ccc(F)cc4)ccc23)cc1 (stereo not drawn),.,.,.,10,35µM*,0%
N#C/C(=C\c1cn(-c2ccccc2)nc1-c1ccccc1)S(=O)(=O)c1ccccc1,10%,2%,8%,11,6%,14%
Brc1ccc(-c2csc(-c3c[nH]c4ccccc34)n2)cc1,?,-6%,-7%,-10,6.3µM*,29%
C=CCc1cccc(/C=N/NC(=O)c2ccc3nc[nH]c3c2)c1O,.,?,.,-101*,?,15%
Cc1nc(N2CCN(C)CC2)c2cc(-c3ccccc3)sc2n1,17%[46.1 µM],1%,3%[46.1 µM],-17,-3%,4%
COc1ccccc1NS(=O)(=O)c1cccc(NC(=O)Nc2ccc(Cl)cc2)c1,?,0%,6.3µM*,-85*,?,?
Cc1ccc(S(=O)(=O)N2CCCCC2)cc1C(=O)Nc1ccc(N2CCOCC2)cc1,-5%,4%,0%,-33,?,-21%
